A selection: hits, their analogues and other compounds. The true share with any hit is near 19%.
Shiga inhibitor: inhibitors of Shiga toxin in Vero cells; Vero cells, Shiga toxin protein synthesis inhibition reporter; inhibition, % at 38.7 µM; 9.2% of 290,000 active; AID 2315; in the data active = inhibition mostly above about 28%, no sharp cut-off; inactive = mostly below about 43%
Lassa entry inh: blocks Lassa virus binding to or entry into cells; Lassa virus pseudotype entry inhibition, cell reporter; Potency, µM (doses to about 37.9 µM), hits mostly inhibitors; 1.2% of 300,000 active; calls by dose curve; tested in HEK293 cells; note: nearly all actives have a fitted effect of over 50% in size
Cycloheximide cs: counter-screen hit for Shiga toxin inhibitors, cycloheximide | cell reporter, cycloheximide protein synthesis inhibition counterscreen | max response, % | 12% of 300,000 active; in the data active = max response mostly above about 13%, no sharp cut-off; inactive = mostly below about 14%; note: read at 38.3 µM for the half of the compounds with a filed dose
Marburg entry inh: inhibitors of Marburg virus binding or cell entry. Marburg virus pseudotyped entry inhibition, cell reporter. 1.8% of 300,000 active. AID 540276. Potency, µM (highest dose often 37.8 µM), usual class: inhibitors; calls by dose curve; tested in HEK293 cells
Pf growth 96h: P. falciparum growth inhibition at 96 hour, primary screen for plastid delayed-death inhibitors | AID 504834 | Potency, µM (top dose mostly 28.7 µM), usual class: inhibitors | P. falciparum luciferase reporter growth, 96 h | 6.9% of 320,000 active
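Two-generation exposure (96 h) targets delayed-death phenotype. Reporter parasites carrying integrated firefly luciferase, in red cells at 2% hematocrit and 0.05% parasitemia final, kept at 37 C, 5% CO2; luminescence loss indicates inhibition.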
Pf growth 48h: inhibits P. falciparum growth in the first generation, 48 h. P. falciparum luciferase growth in erythrocytes, 48 h. Potency, µM (top dose mostly 28.7 µM), hits mostly inhibitors. 5.9% of 310,000 active
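Luciferase-expressing P. falciparum in infected erythrocytes (2% hematocrit, 0.1% parasitemia final) in RPMI 1640/0.5% Albumax were exposed to compound for 48 hours at 37 C, 5% CO2; growth read as luminescence.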
A number is an active result; 0 = inactive; ? = inconclusive; - = not tested or not shown. Unless noted, calls come from the whole dose curve; as a rule, active = well fitted inhibition curve with a large enough effect; inconclusive = small, poorly fitted or top-dose-only effect, or another doubt; inactive = no such curve, though single readings can be large or run the other way.

SMILES | Shiga inhibitor | Lassa entry inh | Cycloheximide cs | Marburg entry inh | Pf growth 96h | Pf growth 48h
O=C([C@@H]1CCCN1C(=O)c1cccs1)N1CCN(S(=O)(=O)c2ccccc2F)CC1 | - | - | - | - | ? | 0
CN(CC(=O)Nc1ccccc1N1CCOCC1)CC(=O)Nc1ccc(F)c(F)c1F | 0 | 0 | 0 | 0 | 0 | ?
O=C(CSc1nc2ccccc2s1)NC1CCS(=O)(=O)C1 (configuration not stated) | 0 | 0 | 0 | 0 | - | 0
CCN(CC(=O)NCc1ccc(Cl)cc1)C(=O)/C=C/c1ccco1 | 0 | 0 | 0 | 0 | 0 | 0
Cc1ccc(N=C2NC(=O)/C(=C/c3cccn3C)S2)cc1C | 66 | ? | 32 | ? | 13µM | ?
CCOC(=O)c1nn(-c2ccc(Cl)cc2)c2nc(CC)c(C#N)c(=O)n12 | 0 | 0 | 0 | 0 | ? | ?
CC1CC(C)CN(C(=O)CCNS(=O)(=O)c2cccs2)C1 (configuration not stated) | 0 | 0 | 0 | 0 | 0 | 0
O=C(Oc1ccc(/C=N/NC(=O)c2ccccc2O)cc1)c1ccccc1 | 0 | 0 | 16 | 0 | 6.6µM | -
COc1ccc(-c2nnc(SCC(=O)N3CCCC3)o2)cc1OC | - | 0 | - | 0 | - | -
N#Cc1c(N)n(Cc2ccccc2)c(=O)c2cc([N+](=O)[O-])ccc12 | 0 | 0 | 0 | 0 | ? | ?
COc1ccc(-n2nc3c(c2NC(=O)C(=O)NCc2ccccc2)CSC3)cc1 | - | 0 | - | - | - | -
CC(C)(C)c1nnc(NC(=O)Nc2ccc(Cl)cc2)s1 | 29 | 0 | 0 | 0 | ? | 0
COCC1CCN(Cc2cn(-c3ccccc3F)nc2-c2cc(C)sc2C)CC1 | 0 | 0 | 0 | ? | 0 | ?
O=C(CC12CC3CC(CC(C3)C1)C2)N/N=C/c1ccc([N+](=O)[O-])o1 | 0 | 16µM | 0 | ? | 0 | 5.2µM
CCOc1ccc(C(=O)CCC(=O)NNC(=O)c2ccncc2)cc1 | - | 0 | - | 0 | 0 | 0
O=C(Nc1ccccc1Br)c1ccc2nccnc2c1 | 46 | 0 | 0 | ? | 0 | 0
COc1cc(O)sc1C=Nc1ccc(Cl)cc1 | 42 | - | 31 | - | ? | 0
CC(=O)c1ccc(N2CCN(C(=O)c3cn(Cc4ccccc4)nc3-c3cccnc3)CC2)c(F)c1 | - | - | - | - | 9.3µM | 13µM
CC(C)CCN(C(=O)CNC(=O)c1cccs1)C(C(=O)NC1CCCC1)c1ccncc1 (configuration not stated) | 0 | - | 0 | - | 0 | 0
COc1ccc(N2C(=O)c3ccccc3C2O)cc1 (configuration not stated) | - | 0 | 19.8 | ? | 0 | 0
COCCN(Cc1cc2cc3c(cc2n2nnnc12)OCO3)C(=O)c1ccccc1F | 0 | 0 | 0 | 0 | ? | 0
O=[N+]([O-])c1ccc(N=Nc2ncc[nH]2)cc1 | 0 | - | 16.3 | - | 0 | ?
CC1CCCCC1NC(=O)CSc1nnc(CN2CCOCC2)n1C (configuration not stated) | 0 | 0 | 0 | 0 | 0 | 0
CCN(CC)CCNC(=O)CCCCn1c(=S)[nH]c2c([nH]c3ccc(OC)cc32)c1=O | 0 | 0 | 0 | 0 | ? | 9.28µM
Cc1ccc(S(=O)(=O)N(C)CC(=O)O/N=C(\N)c2cccc(Br)c2)cc1 | 0 | 0 | 0 | ? | 0 | 0
SMILES | Shiga inhibitor | Lassa entry inh | Cycloheximide cs | Marburg entry inh | Pf growth 96h | Pf growth 48h
COc1ccc(OC)c(-c2cc(C(=O)Nc3c(C)nn(Cc4ccccc4C)c3C)no2)c1 | 0 | ? | 0 | ? | 0 | 5.2µM
Cc1ccc(NC(=O)COc2cccc(Oc3ccccc3)c2)cc1S(=O)(=O)N1CCOCC1 | - | ? | - | ? | ? | 10µM
O=C(N/N=C/c1cccnc1)c1cc(-c2ccccc2OCc2ccccc2)n[nH]1 | 0 | ? | 0 | ? | ? | 10µM
O=C(NNC(=O)c1cc([N+](=O)[O-])ccc1Cl)c1cccs1 | 0 | 0 | 0 | 0 | 0 | 0
Cc1n[nH]c(=O)nc1N/N=C/c1ccc(O)c([N+](=O)[O-])c1 | 0 | ? | 0 | 0 | 0 | ?
CC(=O)Nc1ccc(Oc2cnccn2)cc1 | 0 | 0 | 0 | 0 | 0 | 0
Cc1cccc(/C=N/n2c(C)cc(C)c(C#N)c2=O)c1 | 0 | 0 | 0 | 0 | ? | 5.2µM
CC(C)NC(=O)c1cc2cc([N+](=O)[O-])ccc2s1 | 0 | 0 | 0 | ? | 0 | 0
COc1cccc(-c2nnc(SCc3cccnc3)o2)c1 | 97.7 | 0 | 66.9 | ? | - | 0
CCCCCOC(=O)c1cc(=O)[nH]c2ccccc12 | 0 | 0 | 0 | 0 | 0 | 0
O=S(=O)(CCc1ccccc1)c1nnnn1C1CCCCC1 | - | - | - | 0 | - | -
Nc1ccc(C#Cc2cncnc2Nc2ccc(OCc3cccc(F)c3)c(Cl)c2)cc1 | - | 3.1µM | - | - | - | -
O=C(Nc1ccccc1)C1=C[C@H](C2CCCCC2)C[C@H](OCc2ccc(CO)cc2)O1 | 55.1 | - | 43.4 | - | ? | ?
CC1=Nc2cc(C(=O)NCCCOC(C)C)ccc2Sc2ccc(C)cc21 | 0 | ? | 0 | ? | 0 | 7.4µM
O=C(Cc1ccccc1)Nc1ccc(NC(=O)Cc2ccccc2)c(Cl)c1 | 0 | 0 | 0 | 0 | ? | 0
O=C1NC(c2ccccc2)=C(c2ccc3ccccc3n2)C(c2ccc(F)cc2)N1 (configuration not stated) | 0 | ? | 0 | 0 | 4.1µM | 5.2µM
CCOc1ccc(C2CC(=O)c3c([nH]c(C(=O)OCCOc4ccccc4)c3C)C2)cc1 (configuration not stated) | - | ? | - | 0 | - | -
COCCn1c(C)cc(/C=C(\C#N)C(=O)OCC(=O)Nc2ccc(S(N)(=O)=O)cc2)c1C | - | 0 | - | 0 | ? | 0
O=C(NCc1ccccc1)c1cc2sccc2n1Cc1ccc(F)cc1 | - | 0 | - | ? | - | -
CN(CC1COc2ccccc2O1)C(=O)c1cc(COc2c(F)cccc2F)on1 (configuration not stated) | 0 | 0 | 0 | 0 | ? | 0
CC1(C2CC2)NC(=O)N(CC(=O)N2CCN(c3ccc(F)cc3)CC2)C1=O (configuration not stated) | - | 0 | - | 0 | 0 | 0
CCCc1ccc(-c2cc(C(=O)NN3CCOCC3)c3ccccc3n2)cc1 | 0 | 0 | 20.2 | ? | 0 | 0
CCCCCC1CC1C(=O)N/N=C/c1ccc(N(C)C)cc1 (configuration not stated) | 0 | 0.461µM | 0 | 0 | 0 | 0
O=C(O)c1cccc(NC(=O)c2ccc3c(c2)C(=O)N(C2CCCCC2)C3=O)c1 | 108.3 | 0 | 44.4 | 0 | 0 | 0
C=CCOC(=O)C1=C(C)NC(SC)=C(C#N)C1c1ccc(OCC)cc1 (configuration not stated) | 0 | ? | 0 | ? | 12µM | 8.3µM
SMILES | Shiga inhibitor | Lassa entry inh | Cycloheximide cs | Marburg entry inh | Pf growth 96h | Pf growth 48h
CC(OC(=O)c1ccc(O)cc1)C(=O)Nc1nc(-c2ccccc2)cs1 (configuration not stated) | - | - | - | - | ? | 6.6µM
COc1cc(OC)c2c(-c3ccccc3)cc(=O)oc2c1C(CC(=O)N1CCCC1)c1ccc2c(c1)OCO2 (configuration not stated) | 0 | - | 0 | - | ? | 9.3µM
CCOC(=O)Cn1nnnc1C(CC)N(Cc1ccccc1)Cc1cc2cc(C)ccc2[nH]c1=O (configuration not stated) | 0 | 0 | 0 | ? | ? | -
Cc1c(C(=O)NN2CCCCC2)nn(-c2ccc(Cl)cc2Cl)c1-c1ccc(Cl)cc1 | - | - | - | - | 8.5µM | ?
CC(C)(C)SCCNC(=O)/C=C/c1ccc([N+](=O)[O-])cc1 | 32.6 | 0 | 20.6 | 0 | ? | 0
Cc1csc(CN(C)C(=O)CC2C(=O)NCCN2Cc2ccc(F)cc2Cl)n1 (configuration not stated) | 0 | - | 0 | - | 0 | 0
NCC(O)(c1ccc(Cl)cc1)c1ccc(Cl)cc1 | 0 | - | 0 | - | 4.65µM | ?
CN1CC=C2C(C#N)=C(N)C(C#N)(C#N)C(CCc3ccccc3)C2C1 (configuration not stated) | 0 | 0 | 0 | ? | 7.4µM | 0
COc1ccc(C(=O)Nc2cc(C(=O)NCCc3ccccc3)ccc2Cl)cc1 | 0 | 0 | 29 | 0 | - | 0
O=S(=O)(c1ccc2nc(Nc3ccc(Br)cc3F)ccc2c1)N1CCCC1 | - | 0 | - | - | - | -
